# Assay results: PubChem BioAssay (NCI)
# Compounds without any hit were thinned out: in the full panel of roughly 83,000, 20% have a hit.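 The test compound was applied at a single concentration to cells in 96-well plates for 48 hours, and percent growth was recorded.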 Unmarked numbers belong to inactive results. Activity calls are given as the source filed them. Rule for the calls: active = growth percent below 10; inactive = the rest.
# Tests used:
# Test in all cases: NCI-60 one-dose screen, 48 h (100 = growth as untreated, 0 = no growth, -100 = all killed)
# Conditions in all cases: 10 µM unless noted
# SK-MEL-2 melanoma = test system: SK-MEL-2 melanoma
# SN12C renal = test system: SN12C renal
# TK-10 renal = test system: TK-10 renal
# ACHN renal = test system: ACHN renal
# CAKI-1 renal = test system: CAKI-1 renal
# A498 renal = test system: A498 renal
# CCRF-CEM leukemia = test system: CCRF-CEM leukemia
# UO-31 renal = test system: UO-31 renal
# MOLT-4 leukemia = test system: MOLT-4 leukemia
Compound,growth (SK-MEL-2 melanoma),growth (SN12C renal),growth (TK-10 renal),growth (ACHN renal),growth (CAKI-1 renal),growth (A498 renal),growth (CCRF-CEM leukemia),growth (UO-31 renal),growth (MOLT-4 leukemia)
O=C(O)C1CCC(=O)N1C(=O)OCc1ccccc1 (stereo unspecified),103%,90.1%,88.7%,96.3%,83.4%,123%,102%,,
O=C(/C=C/c1c(Cl)nc2sccn12)c1nccs1,80.3%,89%,118%,89.1%,78.8%,72.2%,93.4%,81.8%,89.3%
O=C1/C(=C2/C=Nc3ccccc32)N(O)c2ccccc21,90.4%,74.8%,129%,68.7%,57.8%,55.4%,46.2%,57.7%,48.4%
COc1cc(C(=O)/C=C/c2c(-c3ccc(F)cc3)nc3sc(C)cn23)cc(OC)c1OC,144%,56.3%,,46.5%,32.8%,-1.47% (active),14.8%,58%,-38.8% (active)
Cc1occc1-c1n[nH]c(=S)n1N1C(=O)CSC1=S,107%,99.2%,99%,102%,85.4%,101%,,77.6%,99.7%
COc1cc(/C=C/C(=O)c2cccc(-n3cc(-c4ccccc4)[nH]c3=O)c2)ccc1O,56.5%,27.9%,81.6%,34.4%,45.8%,116%,,36.4%,6.81% (active)
O=C(/C=C/c1ccc(Cl)nc1)c1ccc(Cl)cc1Cl,106%,106%,100%,93.1%,71.2%,88.8%,7% (active),89.3%,15.9%
CC1=C([Se]CC(OC(=O)[C@@H](CO)NC(=O)OC(C)(C)C)C(=O)NC(C)(C)C)C(=O)c2ccccc2C1=O (stereo partly specified),-79.1% (active),-100% (active),-100% (active),-100% (active),-73.2% (active),7.64% (active),-29% (active),-100% (active),-31.6% (active)
C=CCNc1nc(NN2C(=O)c3cccc4cccc(c34)C2=O)nc(-n2cnc3ccccc32)n1,98.9%,60.4%,102%,64.8%,51.5%,32.4%,83.8%,14.3%,56%
O=c1[nH]ccc2nc(N3CCC(O)CC3)nc(Nc3ccc(N4CCOCC4)cc3)c12,69.3%,37.8%,82.1%,55.5%,26.3%,57.9%,70.6%,38.2%,
O=C(c1ccccc1)N1N=C(c2ccccc2)CC1c1nnc2n(Cc3ccccc3)c(=O)c3c4c(sc3n12)CCCC4 (stereo unspecified),77.6%,120%,111%,99.8%,99.3%,114%,,84.4%,88.8%
CCOC(=O)c1csc(NC(=O)COc2cccc(/C=C3\Oc4cc(OC)ccc4C3=O)c2)n1,83.5%,109%,125%,95.5%,92.3%,108%,62.3%,-38.8% (active),65.1%
